What all share (test): NCI-60 one-dose screen, 48 h (100 = growth as untreated, 0 = no growth, -100 = all killed)
Holding throughout (settings): 10 µM unless noted

Test [1] concerns SR leukemia.
Test [2] relates to RPMI-8226 leukemia.
Test [3] has as its system OVCAR-8 ovarian.
Test [4] has as its system OVCAR-5 ovarian.
The test system of test [5] is OVCAR-4 ovarian.
Test [6] has as its system SK-OV-3 ovarian.
Test [7] relates to IGROV1 ovarian.
In test [8] the test system is OVCAR-3 ovarian.
In test [9] the test system is HS 578T breast.
Test [10] concerns NCI/ADR-RES ovarian.

Drawing on PubChem BioAssay (NCI), this text covers growth for twelve compounds.

Values joined by “and” are separate entries in the source; they are usually repeats but may differ in a detail not shown here. Equal values may be shown once. Compounds without any hit were thinned out: in the full panel of roughly 83,000, 20% have a hit.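 For each line, cells grew in 96-well plates with the test compound present at a single concentration for 48 hours.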 Active and inactive are the calls of the source. How the source made its calls: active means growth percent below 10; inactive means the rest.

In the case of `CCCCC1=C(Br)C(=O)c2nc(C)ccc2C1=O`, the growth in [1] is 21.8% (inactive); in [2], 58.5% (inactive); in test [3] it was 88.3% (inactive); in [4] it was 102% (inactive); in test [5] it was 75.5% (inactive); in test [6] it was 95% (inactive). Moreover, the growth in [7] is 83.9% (inactive); in test [8] it was 48.5% (inactive); in test [9], 90.9% (inactive); in test [10], 100% (inactive).

On to `Nc1c(C(=O)Nc2ccncc2)sc2nc3c(cc12)CCCCCCCC3`, for which the growth is -27.5% (active) in test [1]; -49% (active) in [2]; -90.6% (active) in test [3]; -75.8% (active) in test [4]; -84.6% (active) in [5]; -92.1% (active) in test [6]. Further, the growth in test [7] is -73.7% (active); in test [8] it was -81.8% (active); in test [9], -37.1% (active); in test [10], -64.8% (active).

With `CCOC(=O)CC1CSC(c2cccc(Cl)c2)=N1` (stereo not given), the growth in test [1] was 92% (inactive); in [2], 104% (inactive); in [3], 102% (inactive); in test [4], 113% (inactive); in test [5], 111% (inactive); in test [6], 103% (inactive). The growth in [7] was 113% (inactive); in test [8] it was 107% (inactive); in test [9] it was 102% (inactive); in test [10], 96.4% (inactive).

Turning to `Nc1nc2c(s1)CCc1cn(S(=O)(=O)c3ccccc3)cc1-2`, the growth is 75.2% (inactive) and 92.8% (inactive) in [1]; 98.9% (inactive) and 91.4% (inactive) in [2]; 88.6% (inactive) and 110% (inactive) in [3]; 102% (inactive) and 104% (inactive) in test [4]; 87.5% (inactive) in test [5]; 106% (inactive) and 109% (inactive) in test [6]. The growth in [7] is 100% (inactive); in [8], 96% (inactive) and 108% (inactive); in [9], 86.4% (inactive) and 107% (inactive); in test [10], 91.9% (inactive) and 103% (inactive).

Regarding `Cn1c(=O)c2c(nc(Nc3cc(=O)[nH]c(=O)[nH]3)n2Cc2ccccc2)n(C)c1=O`, the growth is 90.7% (inactive) in [1]; 87.9% (inactive) in test [2]; 7.39% (active) in [3]; 96.9% (inactive) in [4]; 52.4% (inactive) in test [5]; 24.6% (inactive) in [6]. The growth in test [7] was 89.4% (inactive); in test [8], 0.369% (active); in test [9], -16.6% (active); in [10], 99.7% (inactive).

With `O=C(NNc1ccccc1)C1CCCN1` (stereo not given), the growth in test [1] was 105% (inactive); in [2], 78.7% (inactive); in test [3] it was 86.7% (inactive); in test [4], 69.7% (inactive); in test [5], 64.5% (inactive); in test [6], 80.6% (inactive). The growth in test [7] is 75.1% (inactive); in test [8], 88.8% (inactive); in test [9], 93% (inactive); in test [10], 84.1% (inactive).

As for `COc1ccc(-c2cc(-c3cccnc3)nc3sc4c(Cl)nnnc4c23)cc1OC`, the growth in test [1] is 6.41% (active); in [2], 58% (inactive); in [3], 91.4% (inactive); in test [4], 118% (inactive); in test [5], 96.5% (inactive); in test [6], 109% (inactive). In addition, the growth is 81.6% (inactive) in test [7], 91.9% (inactive) in test [8], 89.2% (inactive) in [9] and 108% (inactive) in test [10].

Regarding `Cc1n(Cc2ccc3ccccc3c2)c(Cl)c(Cl)[n+]1Cc1ccc2ccccc2c1`, the growth in test [1] was 6.73% (active); in [2], -16.8% (active); in test [3], 19.1% (inactive); in test [4] it was 51.1% (inactive); in test [5] it was 3.21% (active); in test [6], 65.5% (inactive). Moreover, the growth was -8.24% (active) in [7], 5.54% (active) in [8], 46.6% (inactive) in test [9] and 98.8% (inactive) in test [10].

On to `C=CCOc1ccc(/C=C2\SC(=S)N(CCc3ccc(O)cc3)C2=O)cc1`, for which the growth in [1] was 38.6% (inactive); in test [2], 76.8% (inactive); in test [3] it was 97.5% (inactive); in [4], 110% (inactive); in [5] it was 86.5% (inactive); in test [6], 115% (inactive). Moreover, the growth is 59.4% (inactive) in [7], 100% (inactive) in test [8], 95% (inactive) in test [9] and 98.9% (inactive) in test [10].

As to `O=C1OCC2=C1C(c1cccc(C(F)(F)F)c1)c1cc3c(cc1N2CCO)CCC3` (stereo not given), the growth is 11.1% (inactive) in test [1]; 17.9% (inactive) in test [2]; 5.39% (active) in test [3]; 36.1% (inactive) in test [4]; 52.3% (inactive) in test [5]; 5.48% (active) in [6]. Moreover, the growth in test [7] was 23.5% (inactive); in test [8] it was -17.8% (active); in test [9] it was 28% (inactive); in [10], 17.7% (inactive).

For `COc1ccccc1/C=C1\COc2ccc(O)cc2C1=O`, the growth in [1] is 11.5% (inactive); in test [2], 4.74% (active); in [3], 49.4% (inactive); in test [4] it was 103% (inactive); in test [5], 81.2% (inactive); in [6], 99.1% (inactive). In addition, the growth in [7] was 84.7% (inactive); in [8] it was 76.2% (inactive); in test [9], 83.5% (inactive); in test [10], 38.1% (inactive).

Take `O=C(Nc1cc(C(F)(F)F)cc(C(F)(F)F)c1)c1cc(Cl)ccc1O`: the growth is -8.27% (active) in test [1]; -31.5% (active) and -35.6% (active) in [2]; -37.8% (active) and 3.24% (active) in test [3]; 27.2% (inactive) and 23.1% (inactive) in test [4]; 24.8% (inactive) and 20.3% (inactive) in test [5]; -56.9% (active) and 1.67% (active) in test [6]. Besides, the growth in test [7] is 4.82% (active) and 9.9% (active); in test [8], 19.3% (inactive) and 2.52% (active); in test [9], -8.03% (active); in [10] it was -1.25% (active) and 2.06% (active).
